Assay outcomes (PubChem)
Pf Dd2 inh = qHTS Primary assay for Inhibitors of Plasmodium falciparum Dd2 growth in vitro | hit rate 4.3% among 120,000 | P. falciparum Dd2 growth, SYBR Green, 72 h | Potency, µM (series often up to 28.9 µM), without a hit: at the highest dose activity, negative = inhibition, most hits filed as inhibitors; active means well fitted inhibition curve with a large enough effect;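 further: plate controls were DMSO vehicle for no effect and reference drug for full effect; nearly all actives have a fitted effect of over 65% in size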
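Readout: SYBR Green fluorescence, 485 nm excitation, 535 nm emission, after ~16 h lysis at 37C. Before that, Dd2-infected red cells (2.5% hematocrit) grew 72 h with compound, 29 uM top final concentration.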
An asterisk follows results filed as active; i = inactive; [ ] = remark or other dose. The full list was thinned out, with hits kept by preference. Potency means the concentration at half of the fitted maximal effect.

SMILES | Pf Dd2 inh
CC(C)c1ccc(-c2noc(SCC(=O)N3CCN(c4ccc(F)cc4)CC3)n2)cc1 | 0.45µM*
C=Cc1ccc(Cn2c(C)c(CNCc3cccc(Br)c3)c(C(=O)O)c2C)cc1 | -17%
Cn1ncc(N2CCC(NC(=O)c3ccsc3)CC2)cc1=O | -17%
O=C(c1ccoc1)N1CCC(Nc2cccn3ncnc23)CC1 | -18%
CC1=C(c2ccc(Cl)cc2)S(=O)(=O)N=C1N1CCN(c2cccc(C)c2C)CC1 | -14%
Cc1nc(N2CCCCCC2)ncc1C(=O)O | 11%
Cc1nn(C)c(C)c1S(=O)(=O)N(CC(=O)NCCc1ccc(Cl)cc1)c1ccc(C(C)C)cc1 | 11µM*
Cn1ccnc1CN1CCCC(c2ccc(C(=O)O)cc2)C1 (configuration not stated) | -3%
CCCCCCNC(=O)Cc1csc2nc(C)c(-c3cc(C)n(-c4cccc(C)c4)n3)c(=O)n12 | 2µM*
COCCNC(=O)c1ccc2c(c1)N(C)C(CC(=O)NCc1ccncc1)CO2 (configuration not stated) | -2%
Cc1cc(=O)n(Cc2c(F)cccc2Cl)c2c1c(C)nn2C | 20%
N#Cc1cccc(-c2ccnc(N[C@H]3CO[C@H]4[C@@H]3OC[C@H]4OC(=O)Nc3cccc4ccccc34)n2)c1 | 11µM*
Fc1ccc(N2CCN(Cc3nnc(-c4ccccc4Cl)o3)CC2)cc1 | 2%
Cc1ccc(-c2noc(-c3ccccc3NC(=O)C3CC(=O)N(c4ccc(C)cc4)C3)n2)cc1 (configuration not stated) | 1.4µM*
CN(C)S(=O)(=O)N1CCC(Nc2cccnc2)C1 (configuration not stated) | 60%[5.79 µM]
COc1cccc(N2CCN(c3nc4ccc(C(=O)c5ccccc5)cc4n4c(C)nnc34)CC2)c1 | 6.3µM*
CCOc1ccc(NC(=O)c2c(NC(=O)c3ccco3)sc3c2CCC(C(C)(C)C)C3)cc1 (configuration not stated) | 10µM*
Cc1ccc(C(C)C)c(OCC(=O)Nc2c(C(=O)c3ccc(F)cc3)oc3ccccc23)c1 | 31%
COc1ccc2nc(C[C@@H]3C[C@@H](C(C)C)[C@H](CNCc4ccccc4OC)C=C3C)[nH]c2c1 | 1.3µM*
CCOC(=O)c1cc(-c2ccccc2)n(CCC(=O)Nc2cc(OCC)ccc2OCC)c1C | 21%
CC(C)(C)CN1CCNc2cc(Nc3cccnc3)ncc2C1 | -20%[44.1 µM]
Cc1ccc(C(=O)N2CCC3(CC2)CCN(Cc2cccs2)c2ccccc2O3)cc1 | -17%
O=C(NCc1ccccc1)C(=O)Nc1c2c(nn1-c1ccc(F)cc1)CSC2 | -28%
O=C(NCCn1cc(SCc2ccccc2Cl)c2ccccc21)c1cccs1 | 11µM*
CCC(=O)N1CCCN(S(=O)(=O)c2ccccc2)CCC(=O)NCC1 | 10%
SMILES | Pf Dd2 inh
CCN(Cc1nc(-c2ccc(OC)cc2)oc1C)S(=O)(=O)c1ccc(C)cc1 | 49%
O=C(CSc1nc2c([nH]c3ccccc32)c(=O)n1-c1ccc(Cl)cc1)N1CCCC1 | 21%
CCOC(=O)C1CCN(c2cc3c(cc2NC(=O)c2ccccc2Cl)n(C)c(=O)n3C)CC1 | 11µM*
Cc1ccsc1CN1CCCC2(Cc3ccccc3CNC2=O)C1 (configuration not stated) | -27%
CCCCNC(=O)[C@@H](c1ccccc1)N1Cc2ccccc2C1=O | 29%
COc1cccc(NC(=O)Cn2c(=O)n(Cc3ccc(C(=O)NCc4ccc(C)cc4)cc3)c(=O)c3ccccc32)c1 | -25%
CN(Cc1ccccc1)C(=O)Cn1c(=O)c2cccn2c2ccc(F)cc21 | -15%
Cc1ccccc1CN1CCc2nc(C(=O)Nc3ccccc3)oc2CC1 | -15%[44.1 µM]
Cn1cnnc1CC1CCCN(C(=O)c2ccccc2)C1 (configuration not stated) | 12%
Cc1nnc(N2C(=O)c3oc4ccccc4c(=O)c3C2c2cccc(OCCC(C)C)c2)s1 (configuration not stated) | 54%
CCCc1noc(-c2cccn3c(CNC(=O)Cc4ccccc4Cl)nnc23)n1 | i
COc1ccc(C(=O)N2CCCn3nc(C)c(-c4ccccc4-c4ccccc4)c32)cn1 | i
COc1ccc(-c2cn3nc(N4CCC(C(=O)Nc5ccc(C)cc5)CC4)sc3n2)cc1 | i
Cc1ccc(CNC(=O)c2c[nH]c3ccc(S(=O)(=O)N4CCOCC4)cc3c2=O)cc1 | -22%
O=C(NCCc1ccc(Cl)cc1)c1nc(-c2ccc(Cl)nc2)c2cnccn12 | 8.9µM*
CNC(=O)CC1COCCN1C(=O)c1cccc(Cn2nc(C)cc2C)c1 (configuration not stated) | -9%
O=C(Nc1c(O)c2ccccc2oc1=O)c1cccc(F)c1 | 38%
COc1ccc(-c2cn(C3CCN(C(=O)c4ccc(Cl)cc4)CC3)c(=O)[nH]2)cc1 | -14%
CO[C@H]1C(=O)N(C(C)C)[C@H]1C1CCN(Cc2cccc(C#N)c2)CC1 | 10µM*
COc1ccc(CNC(=O)Cn2c(=O)oc3cc(S(=O)(=O)N4CCC(C)CC4)ccc32)cc1 | -29%
NC(=O)[C@@H](Cc1c[nH]c2ccccc12)NC(=O)[C@H]1CN(C(=O)C2CCNCC2)CCN1C(=O)N1CCOCC1 | -14%
CN(C)C[C@@H]1CN(S(C)(=O)=O)C[C@H]1NC(=O)Cc1cccc(F)c1 | -4%
Cc1ccc(CNC(=O)CN2C(=O)C3(SCC(=O)N3c3ccc(F)cc3)c3ccccc32)cc1 (configuration not stated) | -18%
COC1CCN(c2cc(-c3cccnc3)nc3c(C)noc23)CC1 | -23%[44.1 µM]
CC(=O)N1Cc2ccccc2CC2(CCCN2CC2CCOCC2)C1 (configuration not stated) | -11%
SMILES | Pf Dd2 inh
Cc1ccc(S(=O)(=O)N2CCCC(Cn3cnc4cccnc43)C2)cc1 (configuration not stated) | -30%
COc1ccc(NC(=O)O[C@@H]2CO[C@H]3[C@@H]2OC[C@@H]3Nc2nccc(-c3cccc(C#N)c3)n2)cc1 | -20%
COCC1CN(C(C)=O)CC12CCN(Cc1ccc3c(c1)CCO3)CC2 (configuration not stated) | i
Cc1ccc2nc3c(cc(C#N)c(=O)n3-c3nnc(SCc4ccc(F)cc4)s3)c(=O)n2c1 | -12%
COc1ccc(-c2cccc(COc3ccc4c(cnn4CC[S+](C)(=O)[O-])c3)c2)cc1 | i
COc1ccc(OC)c(CNC(=O)c2cc3c(Cl)nc4ccccc4c3s2)c1 | 50%
CC(C)c1ccc(Nc2c(-c3ccccn3)nc3ccccn23)cc1 | 4.5µM*
COc1ccc(C)cc1Nc1nc(N)c2cc(OC)c(OC)cc2n1 | 2.8µM*
CN(C)C(=O)NCC(=O)N1CCc2[nH]nc(-c3ccc(F)c(F)c3)c2C1 | 3%
CC(=O)NCC(c1ccc2c(c1)OCO2)N1CCN(c2ccccc2)CC1 (configuration not stated) | -2%
CC(C)N1C[C@H](O)C[C@H]1c1nnc2n1CCN(C(=O)C1(c3ccccc3)CC1)CC2 | 3%
COc1cccc(-c2cc(-c3cccs3)nc3c(C)noc23)c1 | i
CN1C[C@@H](NC(=O)c2ccc(F)cc2)C[C@H]1c1nc(-c2ccc(Cl)cc2)no1 | i
CCOCCCn1c(=N)c(C(=O)NCc2cccnc2)cc2c(=O)n3cc(C)ccc3nc21 | -3%
CCOc1ccc(C(=O)N2CCC3(CC2)CN(c2ncccn2)CC3CO)cc1 (configuration not stated) | -23%
O=C(O)c1ccccc1C(=O)N[C@H]1CO[C@H]2[C@@H]1OC[C@@H]2n1nnnc1-c1ccc2c(c1)OCO2 | i
COCCN1C(=O)[C@@H]2C[C@@H](CN2Cc2ccccc2)Oc2ccccc21 | i
COc1ccc(C(=O)N[C@@H]2CCC[C@@H]2C(=O)N2CCN(Cc3ccc(F)cc3)CC2)cc1 | -19%
Cc1nc(C)c(C(=O)N2CCCC(c3nn(C)c(=O)n3C(C)C)C2)s1 (configuration not stated) | 12%
CCOc1ccccc1NC(=O)C1=C(C)Nc2ncnn2C1c1ccc(C)o1 (configuration not stated) | -10%
O=C(CN1C(=O)C2(SCC(=O)N2c2cccc(Cl)c2)c2ccccc21)NC1CCCCC1 (configuration not stated) | 13µM*
COc1cc(OC)c(NC(=O)Cn2cnc3nc4c(cc3c2=O)CCCC4)cc1Cl | 58%
Cc1c(Cl)cccc1-n1ncc(C(=O)NC2CCCCC2)c1C1CCN(C(=O)OC(C)(C)C)CC1 | i
